Source: PubChem BioAssay AID588675 (Johns Hopkins Ion Channel Center, 2011)
Screen size: about 310,000 compounds; about 1,900 (0.61%) were called active. This is one part of a sample in which actives are shown more often than they occur.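 The calls were made as follows: active = plate-corrected calcium response at least 3 library SD above typical, normal starting fluorescence, not activating the receptor alone; inactive = the rest.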

These molecules were tested against Mas-related G-protein coupled receptor member X1 (Homo sapiens) (UniProt Q96LB2) (assay: allosteric enhancers of human MrgX1 signaling – HEK293 cells, Fluo-4 calcium flux, primary screen (AID 588675;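 also: compound read alongside a low EC10 to EC30 dose of BAM8-22 agonist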;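 as to B-score: peak minus trough fluorescence over baseline measured at the second addition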)). Settings: MrgX1-HEK293, Fluo-4 calcium flux, FDSS, at 10 µM; stronger effect = higher value.
Chain of Mas-related G-protein coupled receptor member X1 (Homo sapiens) (Q96LB2 whole entry, looked up): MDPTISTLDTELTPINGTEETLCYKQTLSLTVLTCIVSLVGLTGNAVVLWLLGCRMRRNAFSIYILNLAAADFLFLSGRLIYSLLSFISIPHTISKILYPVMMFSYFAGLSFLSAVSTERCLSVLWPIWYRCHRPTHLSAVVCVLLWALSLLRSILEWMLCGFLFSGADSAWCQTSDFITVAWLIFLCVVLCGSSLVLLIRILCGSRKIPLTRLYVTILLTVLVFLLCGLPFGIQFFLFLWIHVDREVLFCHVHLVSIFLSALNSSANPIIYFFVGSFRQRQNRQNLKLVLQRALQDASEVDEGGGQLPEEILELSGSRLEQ
In the case of `CCCC1C(=O)N2C(N(C)C)=Nc3ccc(C)cc3N2C1=O` (configuration not stated), the B-score was “inactive”. In the case of `O=C(Nc1cccc(Cl)c1)c1cncn1-c1ccc(F)cc1`, the B-score was 12.5 (active). For `COc1ccc(CCNc2nc3ccc(C)cc3n3cnnc23)cc1OC`, the B-score was “inactive”. `C#CCOCCOCCOCCNc1nc(N2CCN(C(=O)CCCCCCCCCCNC(=O)[C@H](CCCCN)n3cc(C)nn3)CC2)nc(N2CCN(C(=O)CCCCCCCCCCNC(=O)[C@H](CO)n3cc(CCCSC)nn3)CC2)n1` was tested, and the B-score was “inactive”. `S=C(NCC1CCCO1)N1CCN(c2ccc(Cl)c(Cl)c2)CC1` (configuration not stated) was tested, and the B-score was “inactive”. `CCOc1ccc2nc(/N=C/c3nc(-c4ccccc4)oc3O)sc2c1` was tested, and the B-score was 18.1 (active). With `Cc1ccc(S(=O)(=O)NC(=O)COc2ccccc2C)cc1` the B-score was “inactive”. For `CCOCc1nnc(NC(=O)CCS(=O)(=O)Cc2ccccc2)s1`, the B-score was “inactive”. `CCOC(=O)C1=C(C)N=C2c3ccccc3C(=O)C2C1c1ccc(Br)cc1` (configuration not stated) was tested, and the B-score was “inactive”. With `O=C1CCC([N+](=O)[O-])C(c2ccccc2Br)N1` (configuration not stated) the B-score was 8.17 (active). With `COc1ccc(-c2cc(C(F)(F)F)nc(NCc3cccnc3)n2)cc1` the B-score was “inactive”. For `CC1(C(=O)N/N=C/c2cc3c(cc2Br)OCO3)CC1(Br)Br` (configuration not stated), the B-score was 8.54 (active). With `Cc1ccccc1-n1c(C)cc(/C=C2\NC(=O)NC2=O)c1C` the B-score was “inactive”. With `CC(=O)N1c2ccc(S(=O)(=O)N3CCCC(C(=O)NCc4ccc(Cl)cc4)C3)cc2CC1C` (configuration not stated) the B-score was “inactive”. `O=[N+]([O-])C(=c1ccc2c(c1)N1C3=C(CCCC3)CC3CCCCC31N=2)[N+](=O)[O-]` (configuration not stated) was tested, and the B-score was “inactive”. `CCc1ccc(NC(=O)COC(=O)c2cccs2)cc1` was tested, and the B-score was “inactive”. In the case of `Cc1nn2cc(-c3ccc(Cl)cc3)cnc2c1Br`, the B-score was “inactive”. In the case of `Cc1ccc(NS(=O)(=O)c2ccc3c(c2)oc(=O)n3C)c(C)c1`, the B-score was “inactive”. `Cc1nn(-c2ccc([N+](=O)[O-])cc2)c(N)c1-c1ccccc1` was tested, and the B-score was “inactive”. In the case of `CC1CCC(CN2CCN=C2N(C)C)CC1` (configuration not stated), the B-score was “inactive”. In the case of `O=C(NC(=S)NC1CCCCC1)c1ccc(Cl)cc1`, the B-score was “inactive”. For `CC1(C)CC(=O)C2=C(C1)N=C1SCCC(=O)N1C2c1ccc(C(F)(F)F)cc1` (configuration not stated), the B-score was “inactive”. With `O=C(Nc1cccc(Cl)c1)c1cc(S(=O)(=O)N2CCCCC2)c[nH]1` the B-score was “inactive”. With `COc1ccc(Nc2ncnc3ccc(Br)cc23)c(OC)c1` the B-score was “inactive”. With `Cc1ccc(-c2nn(C(C)(C)C)c3ncnc(N)c23)cc1` the B-score was “inactive”. In the case of `Cc1nc2ccccc2cc1OCc1ccc(F)cc1`, the B-score was 11.8 (active). `CCCCOP(=O)(c1ccc(N(C)C)cc1)C(O)c1cc(OC)ccc1OC` (configuration not stated) was tested, and the B-score was “inactive”. In the case of `COc1ccc(/C(C)=N/NC(=O)CCC(=O)Nc2ccc(Cl)cc2Cl)c(OC)c1`, the B-score was “inactive”. For `Cc1ccccc1-c1n[nH]c(=S)n1C`, the B-score was “inactive”. `Cc1ccc(S(=O)(=O)N2CCOCC2)cc1C(=O)Nc1ccccc1N1CCCC1` was tested, and the B-score was “inactive”. `CSc1nc(C)nc2c1c(=O)n(C)c(=O)n2C` was tested, and the B-score was “inactive”. With `CC(C)OC(=O)c1ccc(COc2ccc3ccc(=O)oc3c2)o1` the B-score was “inactive”. With `CC(=O)c1ccc(NC(=O)c2ccc(-n3cncn3)c([N+](=O)[O-])c2)cc1` the B-score was “inactive”. `Cc1ccc(OC(=O)c2cc3ccccc3o2)cc1` was tested, and the B-score was 6.5 (active). In the case of `Oc1ccc(C2Nc3cccc4cccc(c34)N2)cc1`, the B-score was “inactive”. `FC(F)(F)c1ccc2nnc(-c3c(Cl)cccc3Cl)n2c1` was tested, and the B-score was “inactive”. With `Cn1c(-c2ccc(F)cc2)cc2onc(-c3ccccc3Cl)c2c1=O` the B-score was “inactive”. `O=C1c2ccccc2C(=O)C1c1ccccc1F` was tested, and the B-score was “inactive”. `COCCNC(=O)C1CCN(S(=O)(=O)c2ccc3c(c2)OCCO3)CC1` was tested, and the B-score was 24.9 (active). In the case of `Cc1ccc(-n2cnc3ncnc(-c4ccccc4)c32)cc1`, the B-score was 7.18 (active). For `COc1ccc(C(=O)NC(=S)NC2CCCCC2)cc1`, the B-score was 7.2 (active). In the case of `Cc1cc(Nc2ccc(Br)cc2)nc2ccccc12`, the B-score was “inactive”. With `COc1ccc(NC(=O)c2cc(-c3ccc(C)o3)nc3ccccc23)cc1` the B-score was 8.06 (active). For `COc1cccc(-c2nnc(NC(=O)c3ccc(S(=O)(=O)N(CC(C)C)CC(C)C)cc3)o2)c1`, the B-score was “inactive”. With `COc1ccc(Cl)cc1NC(=O)CN(C)C(=O)c1cc(-c2cccs2)nn1-c1ccccc1` the B-score was “inactive”. In the case of `CCCCn1c(N)c(N(CCC(C)C)C(=O)CC2OC(=O)c3ccccc32)c(=O)[nH]c1=O` (configuration not stated), the B-score was “inactive”. In the case of `Cc1[nH]n(-c2ccc(Cl)cc2)c(=O)c1/C=N/n1c(C)nc2ccccc2c1=O`, the B-score was 11.4 (active). In the case of `CCC(=O)NC(=Nc1nc2ccccc2s1)NC(=O)CC`, the B-score was “inactive”. In the case of `CCCC1OC23CCCCC2C(C#N)(C#N)C1(C#N)C(=N)O3` (configuration not stated), the B-score was “inactive”. `O=C(O)CCn1cc(/C=C/C(=O)c2ccc(Cl)cc2)c(-c2cccc(Br)c2)n1` was tested, and the B-score was “inactive”. `CC[N+](C)(CC)CCC[n+]1c(-c2ccccc2)c2cc(N)ccc2c2ccc(N)cc21` was tested, and the B-score was “inactive”. In the case of `COc1ccc(CNc2c(CO)cnc3c2cnn3C)cc1`, the B-score was “inactive”. In the case of `CCCNc1c(N)c(=O)c1=O`, the B-score was “inactive”. In the case of `O=C(Oc1ccc(C(=S)N2CCOCC2)cc1)c1ccc(F)cc1`, the B-score was 12.3 (active). For `S=C(NCCC1=CCCCC1)Nc1ccccc1`, the B-score was “inactive”. In the case of `COc1ccc(Cc2nc(-c3ccccn3)no2)cc1OC`, the B-score was 8.9 (active). In the case of `Cc1ccc(NS(=O)(=O)c2ccc(-c3coc(C)n3)cc2)c(C)c1`, the B-score was “inactive”. With `CCN(CC(=O)Nc1ccccc1OC)C(=O)Cn1cnc2ccccc2c1=O` the B-score was “inactive”. `Cc1ccc2c(C)c(C(=O)N(C)CCC3CCCCO3)oc2c1C` (configuration not stated) was tested, and the B-score was 11.2 (active). In the case of `CCC(C)CCN1CCN=C1N(C)C` (configuration not stated), the B-score was “inactive”. For `CCCCN1C(N)=NC[C@@H]1CC1CCCCC1`, the B-score was “inactive”. In the case of `COC(=O)C1=C(C)N(C)C(=S)NC1c1cc(OC)ccc1OC` (configuration not stated), the B-score was “inactive”. In the case of `O=C(NC(Cc1ccccc1)C(=O)O)/C(=C\c1ccccc1)NC(=O)c1ccco1` (configuration not stated), the B-score was “inactive”. `Clc1ncn(CCOc2ccccc2)c1Cl` was tested, and the B-score was “inactive”. For `O=C(NCC(=O)N1CCC2(CC1)NCCc1[nH]cnc12)c1ccc(Br)cc1`, the B-score was “inactive”. `CC(C)CCn1cnc2c1c(=O)n(CC(=O)NC(N)=O)c(=O)n2Cc1ccccc1` was tested, and the B-score was “inactive”. `CCOc1ccc(NC(=O)C(C)N2C(=O)c3ccccc3C2=O)cc1` (configuration not stated) was tested, and the B-score was “inactive”.
